Experimental data from PubChem BioAssay (NCATS).
Inconclusive results are not listed. Where a call stands in place of a potency, no number is given. The source holds several records for some structures; these can differ, active in one and inactive in another. Activity calls are given as the source filed them. The call rests on the fitted dose curve; in most records, active means well fitted cell-killing curve with a large enough effect; inconclusive means small, poorly fitted or top-dose-only effect, or effect the other way; inactive means flat fitted curve, though single readings scatter.

tested on: Es-2; test: Primary qHTS to identify gynecologic anti-cancer compounds using libraries of approved drugs and bioactive compounds (AID 1345084); details: Gynecologic cancer cell panel viability, ATPlite luminescence, 48 h; series mostly up to 57.5 µM; further: nearly all actives have a fitted effect of over 55% in size
How it was run: (§1)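 48 h compound exposure at 37 C, 5% CO2; five-point qHTS. ATPlite luminescence readout of cell ATP.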
Potency means the concentration at half of the fitted maximal effect.

Q: For `Cc1ccc(C(=O)c2cc(O)c(O)c([N+](=O)[O-])c2)cc1`, which Potency is on record?
A: inactive

Q: `CN(C)c1ccc2nc3ccc(=[N+](C)C)cc-3sc2c1` was tested. Which Potency did it give?
A: 1.78 µM (active)

Q: With `CCCCc1ccc2nc(NC(=O)OC)[nH]c2c1` as the compound, how does the Potency read?
A: 0.562 µM (active)

Q: `CCCOc1ccc2nc(NC(=O)OC)[nH]c2c1` was tested. Which Potency did it give?
A: 0.631 µM (active)

Q: Which Potency does the source give for `Cc1ncc([N+](=O)[O-])n1CC(C)O` (stereo not given) here?
A: inactive

Q: `CN(C)C(=O)[C@H](O)[C@H](Cc1ccccc1)NC(=O)c1cc2cc(Cl)ccc2[nH]1` was tested. Which Potency did it give?
A: inactive

Q: How did the Potency turn out when `COc1ccccc1N1CCN(CCN(C(=O)C2CCCCC2)c2ccccn2)CC1` was run?
A: inactive

Q: How did the Potency turn out when `CN(C)[C@@H](CCOc1cccc2ccccc12)c1ccccc1` was run?
A: inactive

Q: With `CCc1nc(N)nc(N)c1-c1ccc(Cl)cc1` as the compound, how does the Potency read?
A: 4.47 µM (active)

tested on: HeLa; test: as above; details: Gynecologic cancer cell panel viability, ATPlite luminescence, 48 h; series mostly up to 57.5 µM
How it was run: as §1

Q: Which Potency does the source give for `Cc1nc(Nc2ncc(C(=O)Nc3c(C)cccc3Cl)s2)cc(N2CCN(CCO)CC2)n1` here?
A: inactive

Q: For `CC(C)C[C@H](NC(=O)[C@H](Cc1ccccc1)NC(=O)c1cnccn1)B(O)O`, which Potency is on record?
A: 316 nM (active)

Q: With `Cc1cc(C2CCCCC2)n(O)c(=O)c1` as the compound, how does the Potency read?
A: inactive

Q: For `Cc1cc(=O)c2c(O)c3c(O)cc(=O)c4c3c3c(cc(O)c1c23)C(C)(C)C=4O`, which Potency is on record?
A: 2240 nM (active)

Q: With `CCCCN(CCCC)CCC(O)c1cc2c(Cl)cc(Cl)cc2c2cc(C(F)(F)F)ccc12` (stereo not given) as the compound, how does the Potency read?
A: inactive

Q: `Cc1c(C(=O)NN2CCCCC2)nn(-c2ccc(Cl)cc2Cl)c1-c1ccc(Cl)cc1` was tested. Which Potency did it give?
A: inactive

Q: For `CC(=O)O[C@H]1C(=O)[C@@]2(C)C([C@H](OC(=O)c3ccccc3)[C@]3(O)C[C@H](OC(=O)[C@H](O)[C@@H](NC(=O)c4ccccc4)c4ccccc4)C(C)=C1C3(C)C)[C@]1(OC(C)=O)CO[C@@H]1C[C@@H]2O` (stereo not given in full), which Potency is on record?
A: 79.4 nM (active)

Q: Which Potency does the source give for `CCN(CC)CCOc1ccc(Cc2ccccc2)cc1` here?
A: inactive

Q: Which Potency does the source give for `COc1cc(C(C)=O)ccc1OCCCN1CCC(c2noc3cc(F)ccc23)CC1` here?
A: inactive

Q: Which Potency does the source give for `COc1c2occc2cc2ccc(=O)oc12` here?
A: inactive

Q: For `COc1cc(Nc2c(C#N)cnc3cc(OCCCN4CCN(C)CC4)c(OC)cc23)c(Cl)cc1Cl`, which Potency is on record?
A: 25.1 µM (active) and inactive

Q: Which Potency does the source give for `COC1=C(OC)C(=O)C(CCCCCCCCCCO)=C(C)C1=O` here?
A: inactive

Q: With `CCCCCCCCOc1ccccc1C(=O)Nc1ccc(C(=O)OCC[N+](C)(CC)CC)cc1` as the compound, how does the Potency read?
A: inactive

Q: `CN1CCC(=C2c3ccccc3CCc3sccc32)CC1` was tested. Which Potency did it give?
A: inactive

Q: Which Potency does the source give for `Cc1cccc(CN2CCN(C(c3ccccc3)c3ccc(Cl)cc3)CC2)c1` (stereo not given) here?
A: inactive

Q: With `c1ccc2[nH]c(-c3cscn3)nc2c1` as the compound, how does the Potency read?
A: inactive

Q: For `O=C(O)c1cc(=O)c2c(OCC(O)COc3cccc4oc(C(=O)O)cc(=O)c34)cccc2o1`, which Potency is on record?
A: inactive

Q: For `CC(C)Oc1ccc2c(=O)c(-c3ccccc3)coc2c1`, which Potency is on record?
A: 28200 nM (active)

Q: With `CC[C@]1(O)C[C@H]2CN(CCc3c([nH]c4ccccc34)[C@@](C(=O)OC)(c3cc4c(cc3OC)N(C=O)[C@H]3[C@@](O)(C(=O)OC)[C@H](OC(C)=O)[C@]5(CC)C=CCN6CC[C@]43[C@@H]65)C2)C1` as the compound, how does the Potency read?
A: 891 nM (active)

Q: `Cc1ccc(NC(=O)c2ccc(CN3CCN(C)CC3)cc2)cc1Nc1nccc(-c2cccnc2)n1` was tested. Which Potency did it give?
A: inactive

Q: Which Potency does the source give for `OC(CN1CCN(c2cccc(Cl)c2)CC1)C(c1ccccc1)c1ccccc1` (stereo not given) here?
A: inactive

Q: Which Potency does the source give for `NNc1nncc2ccccc12` here?
A: inactive

Q: Which Potency does the source give for `O=C1CCc2ccc(OCCCCN3CCN(c4cccc(Cl)c4Cl)CC3)cc2N1` here?
A: inactive

Q: Which Potency does the source give for `CN(C)CCCC1(c2ccc(F)cc2)OCc2cc(C#N)ccc21` (stereo not given) here?
A: inactive

Q: `COC(=O)C1=C(C)NC(C)=C(C(=O)OCCCN2CCC(c3ccccc3)(c3ccccc3)CC2)C1c1cccc([N+](=O)[O-])c1` (stereo not given) was tested. Which Potency did it give?
A: inactive

Q: Which Potency does the source give for `CCCCc1ccc2nc(NC(=O)OC)[nH]c2c1` here?
A: 398 nM (active)

Q: Which Potency does the source give for `CCCOc1ccc2nc(NC(=O)OC)[nH]c2c1` here?
A: 282 nM (active)

Q: How did the Potency turn out when `Cc1ncc([N+](=O)[O-])n1CC(C)O` (stereo not given) was run?
A: inactive

Q: For `CN(C)C(=O)[C@H](O)[C@H](Cc1ccccc1)NC(=O)c1cc2cc(Cl)ccc2[nH]1`, which Potency is on record?
A: inactive

Q: Which Potency does the source give for `COc1ccccc1N1CCN(CCN(C(=O)C2CCCCC2)c2ccccn2)CC1` here?
A: inactive

Q: `CN(C)[C@@H](CCOc1cccc2ccccc12)c1ccccc1` was tested. Which Potency did it give?
A: inactive

Q: Which Potency does the source give for `CCc1nc(N)nc(N)c1-c1ccc(Cl)cc1` here?
A: 14100 nM (active)

tested on: Hek293T; test: as above; details: Gynecologic cancer cell panel viability, ATPlite luminescence, 48 h, control line for the selectivity index; series mostly up to 57.5 µM
How it was run: as §1

Q: For `O=C(O)c1cccnc1Nc1cccc(C(F)(F)F)c1`, which Potency is on record?
A: inactive

Q: How did the Potency turn out when `Cc1nc(Nc2ncc(C(=O)Nc3c(C)cccc3Cl)s2)cc(N2CCN(CCO)CC2)n1` was run?
A: inactive

Q: Which Potency does the source give for `Cc1cc(C2CCCCC2)n(O)c(=O)c1` here?
A: 7.08 µM (active)

Q: For `Cc1cc(=O)c2c(O)c3c(O)cc(=O)c4c3c3c(cc(O)c1c23)C(C)(C)C=4O`, which Potency is on record?
A: 2 µM (active)

Q: Which Potency does the source give for `CCCCN(CCCC)CCC(O)c1cc2c(Cl)cc(Cl)cc2c2cc(C(F)(F)F)ccc12` (stereo not given) here?
A: inactive

Q: For `CC(=O)O[C@H]1C(=O)[C@@]2(C)C([C@H](OC(=O)c3ccccc3)[C@]3(O)C[C@H](OC(=O)[C@H](O)[C@@H](NC(=O)c4ccccc4)c4ccccc4)C(C)=C1C3(C)C)[C@]1(OC(C)=O)CO[C@@H]1C[C@@H]2O` (stereo not given in full), which Potency is on record?
A: inactive

Q: For `CCN(CC)CCOc1ccc(Cc2ccccc2)cc1`, which Potency is on record?
A: inactive

Q: Which Potency does the source give for `Cc1ccc(Nc2nccc(N(C)c3ccc4c(C)n(C)nc4c3)n2)cc1S(N)(=O)=O` here?
A: inactive

Q: Which Potency does the source give for `CCCCCCCCOc1ccccc1C(=O)Nc1ccc(C(=O)OCC[N+](C)(CC)CC)cc1` here?
A: inactive

Q: For `CN1CCC(=C2c3ccccc3CCc3sccc32)CC1`, which Potency is on record?
A: inactive

Q: With `Cc1cccc(CN2CCN(C(c3ccccc3)c3ccc(Cl)cc3)CC2)c1` (stereo not given) as the compound, how does the Potency read?
A: inactive

Q: Which Potency does the source give for `O=C(O)c1cc(=O)c2c(OCC(O)COc3cccc4oc(C(=O)O)cc(=O)c34)cccc2o1` here?
A: inactive

Q: How did the Potency turn out when `OC(CN1CCN(c2cccc(Cl)c2)CC1)C(c1ccccc1)c1ccccc1` (stereo not given) was run?
A: inactive

Q: With `NNc1nncc2ccccc12` as the compound, how does the Potency read?
A: inactive

Q: Which Potency does the source give for `CN(C)CCCC1(c2ccc(F)cc2)OCc2cc(C#N)ccc21` (stereo not given) here?
A: inactive

Q: `Cc1ccc(C(=O)c2cc(O)c(O)c([N+](=O)[O-])c2)cc1` was tested. Which Potency did it give?
A: inactive

Q: For `CN(C)c1ccc2nc3ccc(=[N+](C)C)cc-3sc2c1`, which Potency is on record?
A: 14.1 µM (active)

Q: For `Cc1ncc([N+](=O)[O-])n1CC(C)O` (stereo not given), which Potency is on record?
A: inactive

Q: With `CCc1nc(N)nc(N)c1-c1ccc(Cl)cc1` as the compound, how does the Potency read?
A: 7.94 µM (active)
